Only some compounds are listed: those with a hit (about 4.3% of all), similar ones and a draw of the others.
CR mimetic SO = yeast age-related superoxide inhibition as caloric restriction mimetic. AID 2690. 330,000 tested, 0.18% active. S. cerevisiae aged cells, superoxide DHE fluorescence; stronger effect = lower value. superoxide response (% of plate mean), % at 10 µM;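 active = superoxide response under a set limit, about three screen SD below normal, cut at about 65% in these data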;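 also: yeast aged for seven days with compound at 30 °C before DHE staining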
NR3A LBD binder = NR3A (human) ligand-binding domain modulation | NR3A LBD differential scanning fluorimetry, Tm shift; 0% = protein alone, 100% = glycine-bound protein | Tm shift relative to glycine control, % at 25 µM | 340,000 tested, 2.5% active;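 active = melting temperature shift of at least 10% of the positive control shift, at one fixed dose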
NALP1 yeast inh = NALP1 inhibition. S. cerevisiae NALP1/ASC/caspase-1 growth, X-gal OD620, 72 h. inhibition, % at 10 µM. 280,000 tested, 0.61% active; in the data active = inhibition mostly above about 24%, no sharp cut-off; inactive = mostly below about 32%
dFosB act = mouse delta FosB homodimer activation | P13346 | purified delta FosB, TAMRA-CDK5 oligo fluorescence polarization; percent of positive-control signal above neutral wells | activation, % at 25 µM | 340,000 tested, 0.99% active;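 active = mean activation above about 17%, with every replicate also reaching it, limit read from the data, passing the limit was not always enough; inconclusive = only one of the two conditions met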
Target sequence (P13346 whole entry, looked up): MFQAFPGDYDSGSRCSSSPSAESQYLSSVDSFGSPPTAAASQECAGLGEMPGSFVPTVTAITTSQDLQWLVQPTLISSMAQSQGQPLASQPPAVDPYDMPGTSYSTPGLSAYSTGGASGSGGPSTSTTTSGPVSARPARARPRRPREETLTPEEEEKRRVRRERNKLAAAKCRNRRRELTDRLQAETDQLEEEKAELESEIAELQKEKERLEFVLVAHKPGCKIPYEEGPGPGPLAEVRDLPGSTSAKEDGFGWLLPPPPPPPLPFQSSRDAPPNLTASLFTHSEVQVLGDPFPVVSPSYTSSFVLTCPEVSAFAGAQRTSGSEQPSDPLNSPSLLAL
UBC13 inh = inhibitors of human UBC13 polyubiquitin chain formation. P61088. inhibition, % at 20 µM. TR-FRET. AID 485273. 330,000 tested, 0.47% active; in the data active = inhibition above about 45%, passing the limit was not always enough; inconclusive = no clear call, values can overlap the other calls
Casp3 counter = caspase-3 inhibition (UBC13 counter-screen). shares compounds with UBC13 inh. Recombinant caspase-3, Caspase-Glo 3/7 luminescence, 60 min. inhibition, % at 20 µM. 1,400 tested, 4% active;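 active = mean inhibition across replicates above about 26%, limit read from the data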
Target sequence (P42574 whole entry, looked up): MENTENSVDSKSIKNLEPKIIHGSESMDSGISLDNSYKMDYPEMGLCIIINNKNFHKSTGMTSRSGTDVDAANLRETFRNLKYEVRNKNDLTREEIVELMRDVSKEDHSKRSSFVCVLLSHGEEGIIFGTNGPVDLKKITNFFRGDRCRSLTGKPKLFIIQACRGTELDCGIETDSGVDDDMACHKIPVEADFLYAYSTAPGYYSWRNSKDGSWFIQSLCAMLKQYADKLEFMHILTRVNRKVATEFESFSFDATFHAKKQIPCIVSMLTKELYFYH
UBC13 confirm = confirmation of human UBC13 polyubiquitin inhibitors | UBC13 polyubiquitination, TR-FRET, biochemical | shares compounds with UBC13 inh | 1,400 tested, 68% active | inhibition, % at 10 µM; in the data active = inhibition above about 45%; inconclusive = no clear call, values can overlap the other calls
Each line names hits and unclear results; the compound was inactive in the other large screens (follow-up assays come after a bar, where shown).

Cn1c(=O)c2c(nc(SCC(=O)NCc3ccc4c(c3)OCO4)n2Cc2ccc(F)cc2)n(C)c1=O	none
C#CCOCCOCCOCCNc1nc(N2CCN(C(=O)CCCCCCCCCCNC(=O)[C@@H](CCC(=O)O)n3cc(CCCCCN)nn3)CC2)nc(N2CCN(C(=O)CCCCCCCCCCNC(=O)[C@H](CO)n3cc(CCCCCN)nn3)CC2)n1	UBC13 inh 102 (no result: NALP1 yeast inh) | Casp3 counter inactive | UBC13 confirm 74
C=CCc1cccc(CNc2ccc(Br)cc2)c1O	none
COc1cccc(C(=O)CN(C(=O)c2ccc(Cl)c(Cl)c2)N2C(=O)C3CCCCC3C2=O)c1 (configuration not stated)	none
O=C(Nc1cccc(Cl)c1)O/N=C\c1ccncc1	none
CC1CCC2(CC1)NC(=O)N(NC(=O)c1cc3ccccc3o1)C2=O (configuration not stated)	none (no result: NALP1 yeast inh)
O=C(C(c1ccccc1)c1ccccc1)N1CCN(CCN2C(=O)c3cccc4cccc(c34)C2=O)CC1	none
Cc1c(C)c2ccc(OCC(=O)N(C)C3CCS(=O)(=O)C3)c(C)c2oc1=O (configuration not stated)	none
COCC(=O)Nc1ncc(S(=O)(=O)c2ccc([N+](=O)[O-])cc2)s1	none
Cn1c(=O)[nH]c(=O)c2c1nc(NCc1ccccc1)n2Cc1ccc(F)cc1	none
NC(CO)C(=O)NNCc1ccc(O)c(O)c1O (configuration not stated)	UBC13 inh 48 | Casp3 counter inactive | UBC13 confirm inactive
CCOC(=O)N1CCc2c(sc(NC(=O)CN(CC)CC)c2C#N)C1	UBC13 inh 78.5 | Casp3 counter inactive | UBC13 confirm 95.0
CCOC(=O)[C@@H]1[C@H]2COc3ccc(Br)cc3[C@@H]2N2C(=O)N(c3ccc(F)cc3)C(=O)[C@]12C	none
CCN(CC)CCC(c1ccc(N(C)C)cc1)c1c(OC)cc(OC)c2ccc(=O)oc12 (configuration not stated)	none
CCCCCCCCC(=O)N1CCN(c2cc3c(cc2F)c(=O)c(C(=O)O)cn3CC)CC1	UBC13 inh 45.9 | Casp3 counter inactive | UBC13 confirm inactive
CN(C)CCOC(=O)c1ccc2[nH]c3c(c2c1)CSCC3	dFosB act 28, UBC13 inh 62 (no result: NALP1 yeast inh) | Casp3 counter inactive | UBC13 confirm 53
Cc1nc2c(-c3ccc(F)cc3)cnn2c(N)c1-c1ccc(F)cc1	none
CN(Cc1cnn(Cc2ccccc2)c1)C(=O)c1cccc(S(=O)(=O)N2CCOCC2)c1	none (no result: NALP1 yeast inh)
NC(N)=N/N=C/c1ccc(OCc2ccc(Cl)cc2)cc1	UBC13 inh 102 | Casp3 counter inactive | UBC13 confirm 120
COc1cc2nc(N(CCCN(C)C)C(=O)c3ccc(S(=O)(=O)N4CCc5ccccc5C4)cc3)sc2cc1OC	UBC13 inh 71.0 (no result: NALP1 yeast inh) | Casp3 counter inactive | UBC13 confirm 104.8
CCO[C@H]1OC(C(=O)NCc2ccccc2)=C[C@@H](c2ccccc2)[C@@H]1CCCO	UBC13 inh 50.3 | Casp3 counter inactive | UBC13 confirm inactive
COc1ccc(OC)c(NC(=O)C2CC(=O)N(CCc3ccc(F)cc3)C2)c1 (configuration not stated)	none (no result: CR mimetic SO, NALP1 yeast inh, UBC13 inh)
CCn1c(=O)cc(SCC(=O)NCCCN2CCN(c3ccccc3F)CC2)c2ccccc21	UBC13 inh 58.2 | Casp3 counter inactive | UBC13 confirm inconclusive
COc1ccccc1CCC(=O)Nc1ccc2c(c1)CN(Cc1ccc(C)o1)CC2	none
CC1(C)Cc2c(sc(NC(=O)C(=O)NCC3CCCO3)c2C(N)=O)CO1 (configuration not stated)	UBC13 inh 81.4 | Casp3 counter inactive | UBC13 confirm 106.3
CC(Oc1cccc(Br)c1)C(=O)NNC(=O)c1ccccn1 (configuration not stated)	UBC13 inh 47 (no result: NALP1 yeast inh) | Casp3 counter inactive | UBC13 confirm 91
COc1cccc(C(=O)/C=C/Nc2ccc(S(=O)(=O)Nc3nc(C)cc(C)n3)cc2)c1	none
O=C(N/N=C/c1ccccn1)c1cc(-c2ccccc2Cl)n[nH]1	UBC13 inh 46.7 | Casp3 counter inactive | UBC13 confirm inactive
COc1ccc(CNC(=O)CNC(C)c2ccc(F)cc2)cc1 (configuration not stated)	none
CCN(CC)S(=O)(=O)c1cccc(C(=O)NC(C)C(c2cccs2)N2CCCC2)c1 (configuration not stated)	none
Cc1noc(C)c1-c1nc(CS(=O)(=O)c2ccc(F)cc2)no1	none (no result: dFosB act)
Cc1ccc(NC(=O)CCN2C(=O)C3C4CCC(C4)C3C2=O)cc1[N+](=O)[O-] (configuration not stated)	none
CCCCN(C)CCNC(=O)c1ccc(Cn2c(=S)[nH]c3ccc(Br)cc3c2=O)cc1	UBC13 inh 48 | Casp3 counter 34 | UBC13 confirm 48
CC1CC(C)CN(CCCNC(=O)c2cc3c(s2)-c2ccccc2OC3)C1 (configuration not stated)	UBC13 inh 45.0 | Casp3 counter inactive | UBC13 confirm 54.7
CCN1CCN(Cc2ccc(NC(=O)c3cc(NC(=O)c4cncc(-c5ccc(C#N)cc5)c4)cc(OC)c3)cc2C(F)(F)F)CC1	UBC13 inh 118 (no result: CR mimetic SO, NALP1 yeast inh) | Casp3 counter inactive | UBC13 confirm 126
CC(=O)c1ccc(OCCCC(=O)NNC(=O)c2ccccn2)cc1	UBC13 inh 76 (no result: NALP1 yeast inh) | Casp3 counter inactive | UBC13 confirm 66
N[C@@H](CO)c1cn([C@@H](Cc2cc3ccccc3[nH]2)C(=O)N2CCNCC2)nn1	UBC13 inh 101 | Casp3 counter inactive | UBC13 confirm 107
Cc1cc(Cl)nc(-c2ccccc2O)n1	none
COc1cc(/C=N/NC(=O)c2sc(N)c(C#N)c2C)ccc1O	NR3A LBD binder 14.8, UBC13 inh 51.2 | Casp3 counter inactive | UBC13 confirm 55.5
COc1ccc(S(=O)(=O)NCC(c2ccco2)N2CCc3ccccc32)cc1 (configuration not stated)	none (no result: NALP1 yeast inh)
COc1cccc(CNC(=O)CCNC(=O)c2ccccc2OC)c1	none
Cc1cc(Cl)ccc1NC(=O)CCN1C(=O)NC(C)(C)C1=O	none (no result: NALP1 yeast inh)

From PubChem
